Screening results as filed in PubChem.
Pf growth 48h: Primary qHTS for delayed death inhibitors of the malarial parasite plastid, 48 hour incubation; P. falciparum luciferase growth in erythrocytes, 48 h; actives 5.9% (n = 310,000); Potency, µM (highest dose often 28.7 µM), without a hit: at the top dose activity change, negative = inhibition, most hits filed as inhibitors; note: % is set by controls: 0 for no effect and ±100 for the full control effect
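Parasite viability was followed by luminescence of a genomically integrated firefly luciferase. Cultures held 0.1% parasitemia at 2% hematocrit (final), incubated under 5% CO2 at 37 C.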
Pf growth 96h: Primary qHTS for delayed death inhibitors of the malarial parasite plastid, 96 hour incubation; AID 504834, 2011; P. falciparum luciferase reporter growth, 96 h; actives 6.9% (n = 320,000); Potency, µM (top dose mostly 28.7 µM), for inactives: at the top dose activity change, negative = inhibition, actives largely listed as inhibitors; note: % is set by controls: 0 for no effect and ±100 for the full control effect
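Compounds incubated with erythrocytes infected by luciferase-expressing P. falciparum (2% hematocrit, 0.05% parasitemia final) for 96 hours, 37 C in 5% CO2. Growth inhibition scored as decreased luciferase luminescence.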
AMA1 RON2 block: qHTS for Inhibitors of AMA1-RON; Towards Development of Antimalarial Drug Lead: Primary Screen. actives 0.2% (n = 360,000). Potency, µM (top dose mostly 58.2 µM), without a hit: top-dose activity change, negative = inhibition, most hits filed as inhibitors. AID 720542, 2013. AlphaScreen AMA1-biotinylated RON2 peptide binding;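 note: 0% = vehicle wells and -100% = peptide control; nearly all actives have a fitted effect of over 45% in size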
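AMA1 (3D7) with his tag at 25 nM final met compounds first, then biotinylated RON2 peptide at 25 nM; detection used donor plus acceptor beads, 10 µg/mL apiece, read by AlphaScreen after 30 min at room temperature.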
HCV inh: qHTS Assay for Inhibitors of Hepatitis C Virus (HCV); Huh7.5.1 HCVcc-Cre infection, luciferase reporter, 44 h; Potency, µM (highest dose often 41.8 µM), for inactives: at the highest dose activity change, negative = inhibition, usual class: inhibitors; actives 3.4% (n = 340,000); AID 651820, 2012; note: % is set by controls: 0 for no effect and ±100 for the full control effect
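Compounds are dispensed onto cells plated 4 h earlier at 1,000 per well, with HCVcc-Cre virus (about 0.5 moi) added next. Following 44 h of culture, luminescent signal is measured for 15 sec after 15 min with substrate at room temperature.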
HCV inh confirm: qHTS Assay for Inhibitors of Hepatitis C Virus (HCV): Confirmation Assay for Cherry-picked Compounds | actives 78% (n = 640) | Potency, µM (highest dose often 41.8 µM), without a hit: at the top dose activity, negative = inhibition, hits mostly inhibitors | shares compounds with HCV inh | HCVcc-Cre infectious virus cell assay, luciferase, inhibition | AID 720575, 2013; note: nearly all actives have a fitted effect of over 80% in size
HCV cytotox: qHTS Assay for Inhibitors of Hepatitis C Virus (HCV): Cytotoxicity Counterscreen for Cherry-picked Compounds; Potency, µM (series often up to 41.8 µM), inactives show at the highest dose activity change, negative = cytotoxicity, usual class: inhibitors; actives 22% (n = 640); shares compounds with HCV inh; HCV host cell line cytotoxicity counterscreen;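 note: 44 h compound exposure; % is set by controls: 0 for no effect and ±100 for the full control effect; nearly all actives have a fitted effect of over 55% in size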
Active calls of the source: *; ? = inconclusive; / = not tested or not shown; [ ] = another dose, or the depositor's remark. Compounds with a hit are over-represented: about 11% of the library has one in this group of screens. Calls come from the whole dose curve; as a rule, active = well fitted curve in the direction sought with a large enough effect; inconclusive = small, poorly fitted or top-dose-only effect, or another doubt; inactive = no such curve, though single readings can be large; an effect the other way counts as inactive or inconclusive. Potency is the fitted concentration of half-maximal effect.

SMILES | Pf growth 48h | Pf growth 96h | AMA1 RON2 block | HCV inh | HCV inh confirm | HCV cytotox
COc1ccc(Nc2nc(NC(C)(C)C)nc(N3CCOCC3)n2)c(OC)c1 | ? | 21% | ? | 7.1µM* | 7µM* | 16%
O=C(Nc1ccc([N+](=O)[O-])cc1)/C(=C/c1cccc([N+](=O)[O-])c1)NC(=O)C1CCCCC1 | ? | ? | 2% | ? | 22µM* | 48%
COC(=O)c1c(NS(=O)(=O)c2cccs2)sc2c1CCCC2 | 2% | 30% | -10% | 4% | / | /
CC1(C(=O)NCc2ccc(Cl)cc2)CCN1C(=O)Cc1ccc(Cl)cc1Cl (stereo unspecified) | / | / | -4% | / | / | /
Cc1cc(C)cc(-n2c(C)c3c(C)nnc(C)c3c2C)c1 | ? | ? | 12% | 2.2µM* | 11µM* | -14%
Cc1cc(C)nc(NCC(O)CNc2ccccc2Cl)n1 (stereo unspecified) | 0% | 24% | -2% | ? | 28µM* | 12%
NC(=O)c1ccc(-n2nnnc2SCC(=O)Nc2ccccc2F)cc1 | 24% | 13% | -9% | -23% | / | /
O=C(COc1ccc(/C=N/NC(=O)c2cc3ccccc3o2)cc1Cl)Nc1ccccc1 | 10µM* | 7.4µM* | 3% | 5.6µM* | 7µM* | 7µM*
N=c1c(S(=O)(=O)c2ccc(Br)cc2)cc2c(=O)n3ccccc3nc2n1C1CCCCC1 | 8.3µM* | 3.7µM* | 0% | ? | 14µM* | 16%
O=C(Nc1ccccc1)C1=C[C@@H](c2coc3ccccc3c2=O)C[C@@H](OCCCCO)O1 | ? | ? | 4% | 13% | / | /
CCOC(=O)c1c(S(=O)(=O)NCC(=O)Nc2ccccc2F)c(C)n(C)c1C | 2% | ? | 2% | 7% | / | /
COc1cc(OC)cc(C(=O)Nc2nc(-c3ccccc3)c(-c3ccccc3)o2)c1 | ? | ? | 30% | 7.1µM* | 13µM* | 9%
COc1ccc2ccc3ccc(OC)c(OC(C)=O)c3c2c1 | / | / | 13% | ? | 25µM* | -13%
Cc1cccc(CS(=O)(=O)c2ncc(Cl)c(C(=O)Nc3c(C)cccc3C)n2)c1 | -15% | 37% | 4% | 6.3µM* | 10µM* | 28µM*
CCn1c(SCc2ccccc2)nc2cc(S(N)(=O)=O)ccc21 | 40% | -1% | -8% | -26% | / | /
COCC(C)n1c(SCC(=O)N2CCc3ccccc3C2)nc2ccccc2c1=O (stereo unspecified) | ? | 7.4µM* | -16% | ? | 20µM* | -3%
Cc1cc(=O)n(C)c(=O)n1CCCCCCOc1cccc([N+](=O)[O-])c1 | -6% | 4.1µM* | -3% | 7.1µM* | 10µM* | -19%
Cc1ncsc1C(=O)Nc1nc2c(s1)CCCC2 | / | 10% | 5% | -4% | / | /
O=C1NC[C@@H](CCCCN2C[C@H](Cc3ccc(O)cc3)N(CC3CCCCC3)C(=O)C2=O)N(CC2CCCCC2)C1=O | / | / | -6% | / | / | /
O=S(=O)(c1ccc2ccccc2c1)N(CC(O)COCc1ccco1)c1ccccc1 (stereo unspecified) | -19% | -17% | -10% | -19% | / | /
CCCCn1c(=O)c(C(=O)Nc2ccccc2)c(O)c2ccccc21 | ? | 13% | 19% | ? | / | /
COc1ccc(/C=N\NC(=O)c2ccccc2[N+](=O)[O-])cc1COc1c(F)c(F)c(F)c(F)c1F | 36% | -10% | -7% | 2.5µM* | 13µM* | -20%
Cc1c(Br)ccc(NC(=O)c2ccccc2[N+](=O)[O-])c1C | -39%[5.75 µM] | 1% | 9% | 1% | / | /
CC(=O)c1cccc(-c2ccnc3c2CC(C(=O)NCC2CCOCC2)O3)c1 (stereo unspecified) | / | / | 9% | / | / | /
